The text below walks through data of PubChem BioAssay (NCI).

Common to all, as to assay: NCI-60 one-dose screen, 48 h (100 = growth as untreated, 0 = no growth, -100 = all killed)
Conditions in all cases: 10 µM

The subject of test [1] is HCT-15 colon.
For test [2], the system named is HT29 colon.
Test [3] has as its system SNB-75 CNS.
In test [4] the test system is SNB-19 CNS.
For test [5], the system named is U251 CNS.
Test [6] has as its system PC-3 prostate.
Test [7] deals with SK-MEL-5 melanoma.
Test [8] concerns UACC-62 melanoma.
The test system of test [9] is LOX IMVI melanoma.
Test [10] deals with SK-MEL-28 melanoma.
Test [11] relates to SK-MEL-2 melanoma.
In test [12] the test system is EKVX NSCLC.
Test [13] has as its system UO-31 renal.
Test [14] relates to TK-10 renal.
Test [15] concerns ACHN renal.
Test [16] has as its system CAKI-1 renal.
The subject of test [17] is A498 renal.
In test [18] the test system is CCRF-CEM leukemia.
Test [19] deals with SN12C renal.
For test [20], the system named is MOLT-4 leukemia.

This is part of a sample that, as a whole, favours compounds with a hit. Of some 83,000 tested, about 20% had one in any assay.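 Cells were grown in 96-well plates and exposed to the test compound at a single concentration for 48 hours; results are reported as percent growth, with values below 10 considered active.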 A number with no mark means an inactive call. Calls of active or inactive are those of the source.

As to `O=C(NCCCCC(c1ccc(F)cc1)c1ccc(F)cc1)NCCCc1cccnc1`, the growth in test [1] was 14%; in [2], 14.4%; in test [3], 53%; in test [4] it was 24.5%; in test [5] it was 26.4%; in test [6], 11.5%. Further, the growth in [7] is -90.5% (active); in [8], 41.6%; in [9] it was 42.5%; in [10], 20.8%; in test [11], -1.41% (active); in test [12], 27.4%. Moreover, the growth in [13] is 26.2%; in test [14], 46.2%; in test [15], 37.5%; in test [16], 29.8%; in test [17] it was 84.2%; in [18] it was -25.4% (active).

Regarding `CCOP(=O)(OCC)O[C@H]1CC[C@]2(C)[C@H]3CC[C@@H]4[C@@H]([C@](C)(O)CCC=C(C)C)CC[C@@]4(C)[C@]3(C)CC[C@H]2C1(C)C`, the growth was 10.7% in test [1]; -50.2% (active) in test [2]; 51.4% in test [3]; 45.4% in [4]; 12.8% in test [5]; 19.8% in [6]. Moreover, the growth in test [7] was -84.2% (active); in [8], 43.5%; in test [9], -100% (active); in [10] it was 48.8%; in test [11], 17.1%; in [12], 28.2%. Besides, the growth in test [19] was -51.7% (active); in test [14] it was 36.6%; in [15], 28%; in test [16], 25.2%; in test [17], 52.5%; in test [18] it was -21.2% (active). In addition, in [20], the growth was -15.5% (active).

Take `CC(=O)Nc1ccc(-c2cn(-c3cccc(C(=O)Nc4cc(CN5CCOCC5)cc(C(F)(F)F)c4)c3)nn2)cn1`: the growth is -86.2% (active) in test [1]; -11.4% (active) in test [2]; -78% (active) in [3]; -88.5% (active) in test [4]; -71.9% (active) in test [5]; -69.7% (active) in [6]. The growth in [7] was -100% (active); in test [8] it was -98.1% (active); in test [9] it was -98.6% (active); in [10] it was -99.2% (active); in test [11], -84.6% (active); in [12], -88.1% (active). The growth in [19] was -93.2% (active); in test [14], -99.3% (active); in test [15], -100% (active); in [16], -91.9% (active); in [17] it was -95.5% (active); in test [18], -5.47% (active). Besides, the growth in test [20] is -22.2% (active).

For the compound `COc1cc(NC(=O)c2cc(-c3ccc(F)cc3F)ccc2O)cc(OC)c1OC`, the growth in test [1] is 41.1%; in test [2], 110%; in test [3], 40.9%; in test [4], 31.1%; in test [5] it was 32.6%; in test [6] it was 21.9%. Besides, the growth in test [7] was -15.7% (active); in test [8] it was 0.606% (active); in test [9], 55.3%; in test [10], 25%; in test [11], -5.57% (active); in [12], 50%. For the same compound, the growth in test [13] was 9.27% (active); in test [14], 33%; in test [15], 55.9%; in [16], 30.6%; in [17], -1.46% (active); in test [18], 25.6%. Also, the growth in test [20] was 10.6%.

Turning to `CN(C)c1cccc2c(S(=O)(=O)Nc3cccc(-c4csc(NC(=O)CCCCCN5CCN(c6cc7c(cc6F)C(=O)N(C6CCC(=O)NC6=O)C7=O)CC5)n4)c3)cccc12` (stereo not given), the growth in test [1] was 77.9%; in test [2], 92.3%; in [3], 60.5%; in test [4], 92.8%; in test [5] it was 94.4%; in [6], 78.5%. Also, the growth in [7] was 60.2%; in [8], 83.1%; in test [9] it was 91.8%; in [10], 104%; in [11] it was 108%; in [12], 80.8%. The growth in test [13] was 70%; in [14], 97.4%; in test [15], 97.8%; in test [16] it was 79.4%; in [17] it was 95.7%; in [18], 66.3%.

As to `CN(C(=O)c1ccc(C(F)(F)F)cc1C(F)(F)F)c1sc2c(c1C#N)CCC(=O)C2`, the growth in test [1] was 10.4%; in [2], 106%; in test [3], 105%; in test [4] it was 88.7%; in test [5], -11.7% (active); in [6] it was 0.435% (active). The growth was 25.9% in test [7]; 55.7% in test [8]; 29.2% in test [9]; 106% in [10]; 96.8% in [11]; 73.7% in test [12]. For the same compound, the growth is 62.4% in test [13]; 94.2% in test [14]; 82.7% in [15]; 61.3% in test [16]; 125% in test [17]; -0.48% (active) in [18]. For the same compound, in test [20], the growth was 36.4%.

`CCCn1c(O)c(N=Nc2nc(-c3cc4ccccc4oc3=O)cs2)c2cc(Br)ccc21`: the growth in test [1] was 90.4%; in test [2] it was 110%; in test [3], 94.7%; in test [4], 90.3%; in test [5], 86%; in test [6], 96.3%. In addition, the growth is 95.5% in [7]; 94.4% in [8]; 83.6% in test [9]; 101% in test [10]; 102% in test [11]; 92.8% in test [12]. Moreover, the growth is 85.1% in test [13]; 125% in test [14]; 91.1% in [15]; 96.4% in test [16]; 130% in test [17]; 98.9% in test [18]. In addition, the growth in [20] was 107%.

Take `COc1ccc(/C(C)=N/N=C2C(=O)N(C)c3ccc(Br)cc32)cc1S(N)(=O)=O`: the growth in test [1] is 75.1%; in test [2], 101%; in test [3], 6.59% (active); in [4] it was 34.7%; in test [5], 51.7%; in test [6], 73.7%. Further, the growth was 88.2% in test [7]; 73.8% in test [8]; 74.6% in test [9]; 90.3% in test [10]; 81.7% in test [11]; 56.7% in test [12]. Moreover, the growth in [19] was 68.7%; in test [14], 105%; in [15], 69.3%; in test [16], 41%; in test [17] it was 99.6%; in [18] it was 89.1%. Moreover, in test [20], the growth was 84.6%.
